# From paper PMC7862700, “An all-to-all approach to the identification of sequence-specific readers for epigenetic DNA modifications on cytosine”
# What was measured:
# Experiment in all cases: DAPPL (digital affinity profiling via proximity ligation, sequencing); 10 mM Tris-HCl pH 7.5, 50 mM NaCl, 1 mM DTT, 4% glycerol, room temperature, 30 min; GST-TFs on glutathione beads, 16-mer random dsDNA library, 0.1% formaldehyde crosslink after washing; high values mean tight binding
# [1] = target: T1, FEV (Homo sapiens, UniProt Q99581 1-238); conditions: protein: recombinant; tags: N-terminal GST; dsDNA, one strand shown
# T1 sequence: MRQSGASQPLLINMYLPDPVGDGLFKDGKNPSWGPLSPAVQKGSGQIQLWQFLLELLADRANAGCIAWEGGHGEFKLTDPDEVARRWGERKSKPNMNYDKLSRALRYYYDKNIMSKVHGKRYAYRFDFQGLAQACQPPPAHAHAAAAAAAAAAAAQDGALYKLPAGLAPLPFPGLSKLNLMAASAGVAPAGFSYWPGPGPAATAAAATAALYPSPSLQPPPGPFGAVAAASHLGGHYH
# In short: (§1)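 Each value of binding signal is a hexamer's read frequency for a factor divided by the same hexamer's frequency in the tag-only sample. Barcoded, bead-captured GST fusions of human transcription factors made in yeast were pooled with that sample and incubated with 200 nmole of a random double-stranded 16-mer DNA library in Tris/NaCl/DTT/glycerol buffer at room temperature for 30 min. Washing, 0.1% formaldehyde crosslinking, proximity ligation, PCR and Illumina NextSeq500 sequencing followed.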
# [2] = target: ETV5 (Homo sapiens, UniProt P41161 1-510); conditions: protein: recombinant; tags: N-terminal GST; dsDNA, one strand shown
# In short: as §1
# [3] = target: HSF1 (Homo sapiens, UniProt Q00613 1-529); conditions: protein: recombinant; tags: N-terminal GST; chain copies: 3; dsDNA, one strand shown
# In short: as §1
# [4] = target: T2, SPIC (Homo sapiens, UniProt Q8N5J4 1-248); conditions: protein: recombinant; tags: N-terminal GST; dsDNA, one strand shown
# T2 sequence: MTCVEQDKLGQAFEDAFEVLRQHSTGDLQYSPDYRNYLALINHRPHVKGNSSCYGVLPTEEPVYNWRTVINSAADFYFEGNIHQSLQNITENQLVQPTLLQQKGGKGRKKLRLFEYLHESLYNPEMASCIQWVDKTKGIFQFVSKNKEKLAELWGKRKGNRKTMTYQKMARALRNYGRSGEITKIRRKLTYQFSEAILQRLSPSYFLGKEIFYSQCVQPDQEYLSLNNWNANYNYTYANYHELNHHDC
# In short: as §1
# [5] = target: ELF4 (Homo sapiens, UniProt Q99607 1-663); conditions: protein: recombinant; tags: N-terminal GST; dsDNA, one strand shown
# In short: as §1
# [6] = target: T3, ELK4 (Homo sapiens, UniProt P28324-2 1-405); conditions: protein: recombinant; tags: N-terminal GST; dsDNA, one strand shown
# T3 sequence: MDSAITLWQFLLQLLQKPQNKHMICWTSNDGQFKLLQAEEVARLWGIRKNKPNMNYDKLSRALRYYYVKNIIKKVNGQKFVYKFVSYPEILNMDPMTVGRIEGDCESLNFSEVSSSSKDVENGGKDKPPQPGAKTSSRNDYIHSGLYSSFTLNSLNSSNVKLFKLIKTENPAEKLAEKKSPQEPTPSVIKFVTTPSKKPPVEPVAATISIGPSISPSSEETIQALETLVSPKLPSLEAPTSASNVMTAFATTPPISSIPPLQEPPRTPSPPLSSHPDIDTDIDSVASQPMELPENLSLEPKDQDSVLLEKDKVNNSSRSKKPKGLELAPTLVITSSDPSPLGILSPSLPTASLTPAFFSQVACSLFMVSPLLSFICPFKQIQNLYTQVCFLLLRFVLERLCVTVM
# In short: as §1
# [7] = target: T4, ETV2 (Homo sapiens, UniProt O00321 1-342); conditions: protein: recombinant; tags: N-terminal GST; dsDNA, one strand shown
# T4 sequence: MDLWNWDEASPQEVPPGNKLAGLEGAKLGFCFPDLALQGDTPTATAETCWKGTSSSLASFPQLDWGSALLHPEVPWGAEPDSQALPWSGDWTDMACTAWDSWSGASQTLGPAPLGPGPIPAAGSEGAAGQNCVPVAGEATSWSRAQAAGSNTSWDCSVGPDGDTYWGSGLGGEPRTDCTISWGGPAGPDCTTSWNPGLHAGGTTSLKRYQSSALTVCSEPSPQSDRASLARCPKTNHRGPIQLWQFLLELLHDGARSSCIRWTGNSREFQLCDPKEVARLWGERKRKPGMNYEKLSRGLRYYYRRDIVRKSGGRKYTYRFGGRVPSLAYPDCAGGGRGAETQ
# In short: as §1
# [8] = target: T5, ELF3 (Homo sapiens, UniProt P78545 1-371); conditions: protein: recombinant; tags: N-terminal GST; dsDNA, one strand shown
# T5 sequence: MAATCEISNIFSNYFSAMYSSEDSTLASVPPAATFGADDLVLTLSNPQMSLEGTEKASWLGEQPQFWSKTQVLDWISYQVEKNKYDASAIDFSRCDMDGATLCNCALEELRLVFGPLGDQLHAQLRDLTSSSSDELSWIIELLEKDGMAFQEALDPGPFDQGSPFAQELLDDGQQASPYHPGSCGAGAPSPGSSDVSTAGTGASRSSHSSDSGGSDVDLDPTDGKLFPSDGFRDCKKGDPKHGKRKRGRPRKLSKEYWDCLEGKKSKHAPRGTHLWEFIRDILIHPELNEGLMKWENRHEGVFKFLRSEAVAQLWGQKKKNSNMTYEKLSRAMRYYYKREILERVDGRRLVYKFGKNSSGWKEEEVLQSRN
# In short: as §1
# [9] = target: CRX (Homo sapiens, UniProt O43186 1-299); conditions: protein: recombinant; tags: N-terminal GST; dsDNA, one strand shown
# In short: as §1
# [10] = target: ETV1 (Homo sapiens, UniProt P50549 1-477); conditions: protein: recombinant; tags: N-terminal GST; dsDNA, one strand shown
# In short: as §1
# [11] = target: T6, ERF (Homo sapiens, UniProt P50548 1-548); conditions: protein: recombinant; tags: N-terminal GST; dsDNA, one strand shown
# T6 sequence: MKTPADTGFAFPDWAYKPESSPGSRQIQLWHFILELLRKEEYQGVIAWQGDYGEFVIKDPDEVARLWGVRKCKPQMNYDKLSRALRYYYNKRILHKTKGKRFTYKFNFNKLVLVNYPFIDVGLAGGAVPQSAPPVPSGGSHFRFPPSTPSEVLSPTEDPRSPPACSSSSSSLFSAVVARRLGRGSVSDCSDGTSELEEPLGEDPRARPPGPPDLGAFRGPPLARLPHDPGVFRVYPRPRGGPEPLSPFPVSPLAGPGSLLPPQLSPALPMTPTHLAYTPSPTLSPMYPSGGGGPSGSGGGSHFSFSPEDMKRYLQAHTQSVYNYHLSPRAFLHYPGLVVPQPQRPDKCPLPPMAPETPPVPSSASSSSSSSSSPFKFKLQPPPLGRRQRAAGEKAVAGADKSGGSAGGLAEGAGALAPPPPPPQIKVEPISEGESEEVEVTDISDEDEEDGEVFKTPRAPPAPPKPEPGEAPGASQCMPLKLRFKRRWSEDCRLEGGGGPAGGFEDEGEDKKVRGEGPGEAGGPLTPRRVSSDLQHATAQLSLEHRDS
# In short: as §1
# [12] = target: T7, ETV3L (Homo sapiens, UniProt Q6ZN32 1-361); conditions: protein: recombinant; tags: N-terminal GST; dsDNA, one strand shown
# T7 sequence: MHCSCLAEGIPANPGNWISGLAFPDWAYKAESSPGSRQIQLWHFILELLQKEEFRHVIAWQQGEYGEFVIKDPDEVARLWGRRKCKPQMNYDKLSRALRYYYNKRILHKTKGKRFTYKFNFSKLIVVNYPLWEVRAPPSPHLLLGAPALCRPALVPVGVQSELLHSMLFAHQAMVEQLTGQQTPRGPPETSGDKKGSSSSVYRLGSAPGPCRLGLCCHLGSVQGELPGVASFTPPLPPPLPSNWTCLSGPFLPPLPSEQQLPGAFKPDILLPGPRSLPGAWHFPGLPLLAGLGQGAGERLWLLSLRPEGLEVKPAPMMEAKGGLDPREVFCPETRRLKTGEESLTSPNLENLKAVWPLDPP
# In short: as §1
# [13] = target: T8, ETS2 (Homo sapiens, UniProt P15036 1-469); conditions: protein: recombinant; tags: N-terminal GST; dsDNA, one strand shown
# T8 sequence: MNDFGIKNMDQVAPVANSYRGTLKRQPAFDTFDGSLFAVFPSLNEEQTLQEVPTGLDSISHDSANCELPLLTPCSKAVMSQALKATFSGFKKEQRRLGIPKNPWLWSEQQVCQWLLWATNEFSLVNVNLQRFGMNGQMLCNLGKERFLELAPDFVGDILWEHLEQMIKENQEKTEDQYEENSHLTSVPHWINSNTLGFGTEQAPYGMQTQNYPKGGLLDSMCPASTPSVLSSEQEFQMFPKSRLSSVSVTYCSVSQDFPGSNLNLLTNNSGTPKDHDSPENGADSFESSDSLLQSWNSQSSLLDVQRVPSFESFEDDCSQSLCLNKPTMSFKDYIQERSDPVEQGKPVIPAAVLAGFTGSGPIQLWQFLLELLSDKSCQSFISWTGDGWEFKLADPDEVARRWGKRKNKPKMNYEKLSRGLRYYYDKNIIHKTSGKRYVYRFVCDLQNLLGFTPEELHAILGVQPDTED
# In short: as §1
# [14] = target: T9, SPDEF (Homo sapiens, UniProt O95238 1-335); conditions: protein: recombinant; tags: N-terminal GST; dsDNA, one strand shown
# T9 sequence: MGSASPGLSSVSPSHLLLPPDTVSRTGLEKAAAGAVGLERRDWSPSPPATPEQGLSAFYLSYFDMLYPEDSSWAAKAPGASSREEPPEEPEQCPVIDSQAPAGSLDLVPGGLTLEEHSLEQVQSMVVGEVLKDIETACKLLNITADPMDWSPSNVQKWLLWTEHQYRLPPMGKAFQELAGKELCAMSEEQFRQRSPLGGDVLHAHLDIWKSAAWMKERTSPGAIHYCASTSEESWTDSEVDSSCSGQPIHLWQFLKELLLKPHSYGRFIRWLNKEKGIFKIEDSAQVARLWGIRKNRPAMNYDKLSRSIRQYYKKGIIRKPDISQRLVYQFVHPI
# In short: as §1
# [15] = target: T10, ETV7 (Homo sapiens, UniProt Q9Y603 1-341); conditions: protein: recombinant; tags: N-terminal GST; dsDNA, one strand shown
# T10 sequence: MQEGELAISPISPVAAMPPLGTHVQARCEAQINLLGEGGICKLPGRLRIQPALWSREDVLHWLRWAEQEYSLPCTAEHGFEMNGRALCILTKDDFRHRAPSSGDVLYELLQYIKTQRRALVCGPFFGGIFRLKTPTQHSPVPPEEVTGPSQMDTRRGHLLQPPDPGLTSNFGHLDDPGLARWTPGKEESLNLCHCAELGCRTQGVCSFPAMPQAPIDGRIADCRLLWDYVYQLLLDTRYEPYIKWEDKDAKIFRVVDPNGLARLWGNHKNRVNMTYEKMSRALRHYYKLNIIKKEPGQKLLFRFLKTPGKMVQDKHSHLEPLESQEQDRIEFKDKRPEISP
# In short: as §1
# [16] = target: T11, ELF5 (Homo sapiens, UniProt Q9UKW6-2 1-255); conditions: protein: recombinant; tags: N-terminal GST; dsDNA, one strand shown
# T11 sequence: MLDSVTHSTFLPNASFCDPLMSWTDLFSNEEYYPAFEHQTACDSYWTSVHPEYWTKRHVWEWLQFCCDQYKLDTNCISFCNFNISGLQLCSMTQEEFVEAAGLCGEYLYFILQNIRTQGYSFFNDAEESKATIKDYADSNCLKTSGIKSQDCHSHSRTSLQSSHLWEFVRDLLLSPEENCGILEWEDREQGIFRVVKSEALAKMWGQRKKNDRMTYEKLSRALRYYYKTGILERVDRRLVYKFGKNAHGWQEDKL
# In short: as §1
# [17] = target: T12, ETV3 (Homo sapiens, UniProt P41162-2 1-143); conditions: protein: recombinant; tags: N-terminal GST; dsDNA, one strand shown
# T12 sequence: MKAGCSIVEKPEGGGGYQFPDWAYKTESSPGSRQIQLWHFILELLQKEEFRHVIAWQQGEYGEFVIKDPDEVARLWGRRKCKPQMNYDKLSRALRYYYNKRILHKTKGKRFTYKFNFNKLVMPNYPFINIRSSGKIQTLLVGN
# In short: as §1
# [18] = target: ETV6 (Homo sapiens, UniProt P41212 1-452); conditions: protein: recombinant; tags: N-terminal GST; dsDNA, one strand shown
# In short: as §1
# Chain of ETV6 (P41212 whole entry): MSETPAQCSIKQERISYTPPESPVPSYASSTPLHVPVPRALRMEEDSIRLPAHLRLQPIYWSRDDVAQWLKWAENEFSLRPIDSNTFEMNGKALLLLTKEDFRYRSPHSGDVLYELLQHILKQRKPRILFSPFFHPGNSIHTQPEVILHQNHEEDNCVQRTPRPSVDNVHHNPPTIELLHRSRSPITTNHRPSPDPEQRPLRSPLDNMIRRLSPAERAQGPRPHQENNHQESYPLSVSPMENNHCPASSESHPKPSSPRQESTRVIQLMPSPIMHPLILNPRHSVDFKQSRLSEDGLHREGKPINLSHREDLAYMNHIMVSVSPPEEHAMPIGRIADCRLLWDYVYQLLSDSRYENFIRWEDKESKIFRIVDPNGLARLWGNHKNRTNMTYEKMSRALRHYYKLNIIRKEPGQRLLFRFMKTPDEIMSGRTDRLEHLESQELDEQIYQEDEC
# Chain of HSF1 (Q00613 whole entry): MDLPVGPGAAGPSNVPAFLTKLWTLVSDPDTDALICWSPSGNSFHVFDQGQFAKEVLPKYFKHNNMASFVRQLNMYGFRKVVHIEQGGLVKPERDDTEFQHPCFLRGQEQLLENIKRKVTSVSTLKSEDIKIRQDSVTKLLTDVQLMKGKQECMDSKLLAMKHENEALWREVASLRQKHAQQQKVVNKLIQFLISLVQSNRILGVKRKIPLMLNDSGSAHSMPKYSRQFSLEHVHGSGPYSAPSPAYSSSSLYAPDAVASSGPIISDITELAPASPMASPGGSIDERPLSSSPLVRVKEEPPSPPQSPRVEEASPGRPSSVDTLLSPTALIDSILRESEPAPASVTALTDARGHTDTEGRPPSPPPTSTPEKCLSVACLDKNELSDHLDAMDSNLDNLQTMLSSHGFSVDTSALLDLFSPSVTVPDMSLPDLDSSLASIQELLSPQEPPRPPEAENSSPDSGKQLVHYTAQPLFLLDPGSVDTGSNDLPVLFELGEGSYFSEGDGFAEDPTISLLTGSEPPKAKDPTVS
# Chain of ETV5 (P41161 whole entry): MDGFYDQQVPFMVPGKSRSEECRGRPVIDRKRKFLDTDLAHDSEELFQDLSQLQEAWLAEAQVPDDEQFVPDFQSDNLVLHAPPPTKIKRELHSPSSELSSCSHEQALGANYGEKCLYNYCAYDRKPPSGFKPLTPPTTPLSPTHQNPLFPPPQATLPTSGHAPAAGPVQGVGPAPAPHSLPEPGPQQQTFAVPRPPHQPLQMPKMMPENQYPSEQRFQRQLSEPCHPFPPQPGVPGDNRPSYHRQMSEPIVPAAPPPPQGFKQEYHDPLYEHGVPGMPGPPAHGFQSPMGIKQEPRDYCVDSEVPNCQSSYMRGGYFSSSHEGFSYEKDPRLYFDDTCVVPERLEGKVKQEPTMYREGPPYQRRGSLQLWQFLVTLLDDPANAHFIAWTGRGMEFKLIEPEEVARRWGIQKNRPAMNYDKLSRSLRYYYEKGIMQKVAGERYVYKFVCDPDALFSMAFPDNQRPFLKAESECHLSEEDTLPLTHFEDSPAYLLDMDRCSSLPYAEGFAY
# Chain of ETV1 (P50549 whole entry): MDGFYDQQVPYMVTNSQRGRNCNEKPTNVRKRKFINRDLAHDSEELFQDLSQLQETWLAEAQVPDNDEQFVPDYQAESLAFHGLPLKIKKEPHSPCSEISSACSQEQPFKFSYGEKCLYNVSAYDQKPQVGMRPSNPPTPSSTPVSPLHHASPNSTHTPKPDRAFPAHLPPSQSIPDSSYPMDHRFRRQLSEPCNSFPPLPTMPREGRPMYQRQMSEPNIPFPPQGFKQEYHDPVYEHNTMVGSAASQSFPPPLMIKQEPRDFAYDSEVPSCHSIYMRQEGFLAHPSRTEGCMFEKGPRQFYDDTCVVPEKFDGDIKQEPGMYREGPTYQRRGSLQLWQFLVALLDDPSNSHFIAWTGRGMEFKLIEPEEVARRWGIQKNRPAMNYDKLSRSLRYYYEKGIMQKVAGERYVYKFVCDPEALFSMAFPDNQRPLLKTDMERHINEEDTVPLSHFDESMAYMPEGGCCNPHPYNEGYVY
# Chain of ELF4 (Q99607 whole entry): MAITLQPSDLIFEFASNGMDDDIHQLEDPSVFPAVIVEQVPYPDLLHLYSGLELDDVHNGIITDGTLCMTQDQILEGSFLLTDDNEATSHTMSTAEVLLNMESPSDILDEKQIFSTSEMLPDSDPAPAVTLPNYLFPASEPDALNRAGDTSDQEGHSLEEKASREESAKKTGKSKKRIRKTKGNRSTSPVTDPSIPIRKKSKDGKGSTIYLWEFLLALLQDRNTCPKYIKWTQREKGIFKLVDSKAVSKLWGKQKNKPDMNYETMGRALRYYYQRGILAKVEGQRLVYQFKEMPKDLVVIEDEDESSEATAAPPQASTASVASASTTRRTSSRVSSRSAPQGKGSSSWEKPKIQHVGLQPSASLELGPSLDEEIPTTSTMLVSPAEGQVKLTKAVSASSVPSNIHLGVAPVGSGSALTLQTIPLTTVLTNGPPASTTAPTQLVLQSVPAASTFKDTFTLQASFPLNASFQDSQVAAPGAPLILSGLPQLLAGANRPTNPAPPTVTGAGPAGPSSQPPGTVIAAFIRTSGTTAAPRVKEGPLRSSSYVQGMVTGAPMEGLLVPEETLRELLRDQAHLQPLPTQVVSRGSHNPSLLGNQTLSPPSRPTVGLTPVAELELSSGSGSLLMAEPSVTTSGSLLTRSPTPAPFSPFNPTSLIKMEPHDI
# Chain of CRX (O43186 whole entry): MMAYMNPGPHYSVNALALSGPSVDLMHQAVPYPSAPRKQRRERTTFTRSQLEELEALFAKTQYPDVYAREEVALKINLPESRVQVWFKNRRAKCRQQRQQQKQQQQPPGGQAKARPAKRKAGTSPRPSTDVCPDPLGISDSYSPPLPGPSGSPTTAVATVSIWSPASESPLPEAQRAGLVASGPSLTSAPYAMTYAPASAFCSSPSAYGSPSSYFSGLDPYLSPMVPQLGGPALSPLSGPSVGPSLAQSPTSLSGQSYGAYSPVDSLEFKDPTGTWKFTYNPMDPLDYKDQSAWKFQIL
sequence,measurement,setting,value
TCCTGC,binding signal,[1],"1.62 fold enrichment (6-mer frequency, TF over GST control)"
same,binding signal,[2],"1.83 fold enrichment (6-mer frequency, TF over GST control)"
same,binding signal,[3],"1.25 fold enrichment (6-mer frequency, TF over GST control)"
same,binding signal,[4],"1.68 fold enrichment (6-mer frequency, TF over GST control)"
same,binding signal,[5],"1.56 fold enrichment (6-mer frequency, TF over GST control)"
same,binding signal,[6],"1.36 fold enrichment (6-mer frequency, TF over GST control)"
same,binding signal,[7],"1.49 fold enrichment (6-mer frequency, TF over GST control)"
same,binding signal,[8],"1.75 fold enrichment (6-mer frequency, TF over GST control)"
same,binding signal,[9],"1.26 fold enrichment (6-mer frequency, TF over GST control)"
same,binding signal,[10],"1.6 fold enrichment (6-mer frequency, TF over GST control)"
same,binding signal,[11],"1.43 fold enrichment (6-mer frequency, TF over GST control)"
same,binding signal,[12],"1.71 fold enrichment (6-mer frequency, TF over GST control)"
same,binding signal,[13],"1.65 fold enrichment (6-mer frequency, TF over GST control)"
same,binding signal,[14],"1.98 fold enrichment (6-mer frequency, TF over GST control)"
same,binding signal,[15],"1.69 fold enrichment (6-mer frequency, TF over GST control)"
same,binding signal,[16],"2.12 fold enrichment (6-mer frequency, TF over GST control)"
same,binding signal,[17],"1.73 fold enrichment (6-mer frequency, TF over GST control)"
same,binding signal,[18],"1.77 fold enrichment (6-mer frequency, TF over GST control)"
